Measured values published in PubChem BioAssay (NCATS).
Results filed as inconclusive are left out. Entries that show only a call come without a potency. Calls of active or inactive are those of the source. Unless noted, the call rests on the fitted dose curve; in most records, active means well fitted curve in the direction sought with a large enough effect; inconclusive means small, poorly fitted or top-dose-only effect, or another doubt; inactive means no such curve, though single readings can be large; an effect the other way counts as inactive or inconclusive.

Assays:
[1] = biological target: Calcium and integrin-binding protein 1 (Homo sapiens) (UniProt Q99828); assay: Validation qHTS for Identification of Calcium Integrin Binding protein 1 (CIB1) Competitor (AID 1508618); further: potency means the concentration at half of the fitted maximal effect
Calcium and integrin-binding protein 1 (Homo sapiens), sequence (Q99828 whole entry, looked up): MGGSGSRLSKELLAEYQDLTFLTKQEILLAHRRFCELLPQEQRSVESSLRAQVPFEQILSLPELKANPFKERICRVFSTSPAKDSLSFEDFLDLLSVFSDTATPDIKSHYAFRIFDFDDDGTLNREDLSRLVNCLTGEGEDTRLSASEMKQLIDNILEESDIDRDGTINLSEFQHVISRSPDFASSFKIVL
How it was run: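 Displacement of FITC-alphaIIb peptide (100 nM) from CIB1-GST (1 uM) is monitored by polarization in quantitative HTS format; buffer carries 5 mM CaCl2 and 125 mM NaCl at pH 7.4, incubations are at room temperature.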

[2] = Primary qHTS for small molecule stabilizers of the endoplasmic reticulum resident proteome: Secreted ER Calcium Modulated Protein (SERCaMP) assay (AID 1508630)
How it was run: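 The SH-SY5Y reporter protocol was run at 3 concentrations up to 38.3 uM (primary) or 11 concentrations (follow-up): 16 h compound, 100 nM thapsigargin for 4 h, then extracellular luciferase luminescence.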

Papain (Carica papaya) = Papain (Carica papaya) (UniProt P00784); assay: Primary qHTS assay for inhibitors of the protease papain (AID 1645873);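 further: papain turnover of Z-FR-AMC read as the AMC fluorescence gain over 10 min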; further: potency means the concentration at half of the fitted maximal effect
Papain (Carica papaya), sequence (P00784 whole entry, looked up): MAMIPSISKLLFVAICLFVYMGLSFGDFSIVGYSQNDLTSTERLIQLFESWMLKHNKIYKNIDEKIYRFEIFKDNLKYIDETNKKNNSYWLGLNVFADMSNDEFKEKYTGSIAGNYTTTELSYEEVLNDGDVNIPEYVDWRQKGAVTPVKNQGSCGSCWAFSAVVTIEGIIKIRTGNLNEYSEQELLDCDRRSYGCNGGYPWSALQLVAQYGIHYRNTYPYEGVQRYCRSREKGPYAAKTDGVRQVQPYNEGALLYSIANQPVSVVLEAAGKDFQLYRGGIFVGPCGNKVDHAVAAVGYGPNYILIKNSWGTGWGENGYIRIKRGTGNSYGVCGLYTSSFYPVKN

[3] = biological target: Catechol O-methyltransferase (Homo sapiens) (UniProt P21964); assay: Confirmatory Screen for Target Class Profiling of Small Molecule Inhibitors of Methyltransferases (AID 1745852; calls by dose curve; further: potency means the concentration at half of the fitted maximal effect); details: MTase-Glo luminescence, SAH detection, recombinant enzyme; measured here: COMT max response; stronger effect = lower value
Catechol O-methyltransferase (Homo sapiens), sequence (P21964 whole entry, looked up): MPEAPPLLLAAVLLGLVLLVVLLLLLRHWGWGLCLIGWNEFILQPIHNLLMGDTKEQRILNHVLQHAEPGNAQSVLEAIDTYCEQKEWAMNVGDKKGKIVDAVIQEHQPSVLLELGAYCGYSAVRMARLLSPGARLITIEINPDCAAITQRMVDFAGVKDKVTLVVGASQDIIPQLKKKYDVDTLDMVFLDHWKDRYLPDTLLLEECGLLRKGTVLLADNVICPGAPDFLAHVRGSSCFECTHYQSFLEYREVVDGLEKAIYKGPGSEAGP

[4] = biological target: Guanidinoacetate N-methyltransferase (Homo sapiens) (UniProt Q14353); assay: as above; details: MTase-Glo luminescence, SAH detection, recombinant enzyme; activity change, negative = inhibition: at 57.3 µM (top of the series)
[5] = biological target: Nicotinamide N-methyltransferase (Homo sapiens) (UniProt P40261); assay: as above; details: MTase-Glo luminescence, SAH detection, recombinant enzyme; measured here: NNMT max response; stronger effect = lower value
Nicotinamide N-methyltransferase (Homo sapiens), sequence (P40261 whole entry, looked up): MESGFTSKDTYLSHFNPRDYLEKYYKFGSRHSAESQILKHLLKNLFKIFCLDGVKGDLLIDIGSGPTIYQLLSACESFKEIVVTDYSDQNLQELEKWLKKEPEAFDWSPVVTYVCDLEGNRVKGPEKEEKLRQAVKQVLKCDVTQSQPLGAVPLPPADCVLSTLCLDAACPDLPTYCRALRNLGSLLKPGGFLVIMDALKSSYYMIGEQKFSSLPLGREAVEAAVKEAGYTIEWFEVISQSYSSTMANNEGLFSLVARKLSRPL

[6] = biological target: Phenylethanolamine N-methyltransferase (Homo sapiens) (UniProt P11086); assay: as above; details: MTase-Glo luminescence, SAH detection, recombinant enzyme; measured here: PNMT max response; stronger effect = lower value
Phenylethanolamine N-methyltransferase (Homo sapiens), sequence (P11086 whole entry, looked up): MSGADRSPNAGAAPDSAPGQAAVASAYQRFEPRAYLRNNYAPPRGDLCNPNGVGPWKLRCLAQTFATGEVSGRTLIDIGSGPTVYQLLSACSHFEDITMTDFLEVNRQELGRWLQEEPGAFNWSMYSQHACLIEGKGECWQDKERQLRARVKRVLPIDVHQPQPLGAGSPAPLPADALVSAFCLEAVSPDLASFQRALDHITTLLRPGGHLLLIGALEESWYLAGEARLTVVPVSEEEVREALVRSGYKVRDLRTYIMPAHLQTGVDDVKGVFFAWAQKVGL

[7] = biological target: Rap guanine nucleotide exchange factor 3 (Homo sapiens) (UniProt O95398); assay: Confirmatory qHTS for antagonist of cAMP-regulated guanine nucleotide exchange factor 3 (EPAC1) (AID 1645880); further: nearly all actives have a fitted effect of over 55% in size
Rap guanine nucleotide exchange factor 3 (Homo sapiens), sequence (O95398 whole entry, looked up): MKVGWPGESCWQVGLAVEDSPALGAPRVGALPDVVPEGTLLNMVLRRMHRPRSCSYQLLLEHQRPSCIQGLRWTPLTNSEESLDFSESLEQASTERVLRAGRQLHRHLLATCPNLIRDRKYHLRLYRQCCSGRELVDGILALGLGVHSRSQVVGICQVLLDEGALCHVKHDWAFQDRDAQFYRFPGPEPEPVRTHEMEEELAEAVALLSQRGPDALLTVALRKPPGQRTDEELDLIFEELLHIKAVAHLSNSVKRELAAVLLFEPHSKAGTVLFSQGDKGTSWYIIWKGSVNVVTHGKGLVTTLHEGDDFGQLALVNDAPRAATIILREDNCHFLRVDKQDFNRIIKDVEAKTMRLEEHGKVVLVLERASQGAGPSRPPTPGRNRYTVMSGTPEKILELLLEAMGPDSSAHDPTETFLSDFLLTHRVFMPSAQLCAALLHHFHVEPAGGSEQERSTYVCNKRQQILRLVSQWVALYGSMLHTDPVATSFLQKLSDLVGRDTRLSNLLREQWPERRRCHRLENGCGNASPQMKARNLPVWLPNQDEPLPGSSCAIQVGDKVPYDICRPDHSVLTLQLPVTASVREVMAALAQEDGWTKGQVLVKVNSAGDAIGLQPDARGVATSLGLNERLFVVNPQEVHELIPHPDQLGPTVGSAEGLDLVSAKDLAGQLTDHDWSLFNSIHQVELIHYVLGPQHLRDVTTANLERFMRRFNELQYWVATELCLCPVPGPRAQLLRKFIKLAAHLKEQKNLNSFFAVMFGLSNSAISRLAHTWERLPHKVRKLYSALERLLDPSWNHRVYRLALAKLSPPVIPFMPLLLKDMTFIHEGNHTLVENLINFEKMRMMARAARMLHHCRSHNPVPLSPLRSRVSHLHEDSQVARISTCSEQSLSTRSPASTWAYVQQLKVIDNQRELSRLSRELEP
How it was run: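 Released BODIPY-GDP fluoresces less than Rap1-bound BODIPY-GDP; the signal is followed at 480/540 nm at 5-min intervals over 30 min, after 5 min at room temperature. Reactions contain 100 nM EPAC1, 250 nM RAP1B-BODIPY-GDP and 50 uM GDP; results are normalized to ATA and DMSO.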

[8] = biological target: Rap guanine nucleotide exchange factor 3 (Homo sapiens) (UniProt O95398); assay: Confirmatory qHTS for agonist of cAMP-regulated guanine nucleotide exchange factor 3 (EPAC1) (AID 1645881);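 further: EPAC1 catalysed release of BODIPY-GDP from Rap1B seen as fluorescence loss; nearly all actives have a fitted effect of over 75% in size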
[9] = biological target: Rap guanine nucleotide exchange factor 4 (Homo sapiens) (UniProt Q8WZA2); assay: Confirmatory qHTS for antagonist of cAMP-regulated guanine nucleotide exchange factor 4 (EPAC2) (AID 1645885); further: nearly all actives have a fitted effect of over 25% in size; further: potency means the concentration at half of the fitted maximal effect
Rap guanine nucleotide exchange factor 4 (Homo sapiens), sequence (Q8WZA2 whole entry, looked up): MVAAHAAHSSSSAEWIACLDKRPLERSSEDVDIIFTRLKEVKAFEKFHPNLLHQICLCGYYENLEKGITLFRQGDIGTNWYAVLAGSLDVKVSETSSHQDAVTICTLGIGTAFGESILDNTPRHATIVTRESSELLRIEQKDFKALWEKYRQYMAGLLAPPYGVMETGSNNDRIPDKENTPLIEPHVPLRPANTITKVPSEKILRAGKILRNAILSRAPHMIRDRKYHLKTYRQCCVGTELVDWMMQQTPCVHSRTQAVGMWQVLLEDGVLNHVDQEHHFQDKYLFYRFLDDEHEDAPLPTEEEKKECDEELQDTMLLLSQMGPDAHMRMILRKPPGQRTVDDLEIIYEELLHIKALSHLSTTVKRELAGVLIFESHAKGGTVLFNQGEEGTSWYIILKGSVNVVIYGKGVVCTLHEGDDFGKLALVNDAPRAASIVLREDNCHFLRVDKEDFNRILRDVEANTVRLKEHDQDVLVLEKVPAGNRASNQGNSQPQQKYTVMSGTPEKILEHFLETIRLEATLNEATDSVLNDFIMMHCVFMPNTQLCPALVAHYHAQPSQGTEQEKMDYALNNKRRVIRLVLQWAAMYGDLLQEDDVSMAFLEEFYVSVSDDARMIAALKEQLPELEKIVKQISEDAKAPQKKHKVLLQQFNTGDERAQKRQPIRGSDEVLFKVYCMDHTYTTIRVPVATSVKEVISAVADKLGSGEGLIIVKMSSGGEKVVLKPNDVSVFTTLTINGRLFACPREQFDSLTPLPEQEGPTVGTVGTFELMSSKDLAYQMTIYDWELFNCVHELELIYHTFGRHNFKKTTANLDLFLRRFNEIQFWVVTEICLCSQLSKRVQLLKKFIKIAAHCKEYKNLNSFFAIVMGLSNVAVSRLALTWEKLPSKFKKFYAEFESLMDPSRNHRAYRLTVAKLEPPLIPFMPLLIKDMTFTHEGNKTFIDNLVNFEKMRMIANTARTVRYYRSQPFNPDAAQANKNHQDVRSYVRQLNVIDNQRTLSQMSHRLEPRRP

[10] = biological target: Rap guanine nucleotide exchange factor 4 (Homo sapiens) (UniProt Q8WZA2); assay: Confirmatory qHTS for agonist of cAMP-regulated guanine nucleotide exchange factor 4 (EPAC2) (AID 1645884);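 further: nucleotide exchange releases bodipy-GDP from Rap1 and this lowers its fluorescence; nearly all actives have a fitted effect of over 65% in size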
[11] = biological target: Rap guanine nucleotide exchange factor 3 (Homo sapiens) (UniProt O95398); assay: Counterscreen qHTS for antagonist of cAMP-regulated guanine nucleotide exchange factor 3 (EPAC1) (AID 1645888)
How it was run: (§1)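 Rap1B-BODIPY-GDP 250 nM + GDP 50 uM; cpds 7-pt, final 9.74 nM–152 uM (activator mode) or from 7.32 nM upwards (inhibitor mode); RT; FI 480/540 nm at 5 and 30 min, then ± cAMP, reread.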

[12] = biological target: Rap guanine nucleotide exchange factor 3 (Homo sapiens) (UniProt O95398); assay: Counterscreen qHTS for agonist of cAMP-regulated guanine nucleotide exchange factor 3 (EPAC1) (AID 1645889); further: nearly all actives have a fitted effect of over 40% in size
How it was run: as §1

[13] = Primary qHTS for inhibitors of nuclear receptor binding SET domain protein 2 (NSD2) in an isogenic RCH-ACV NSD2 p.E1099K mutant (9B) (AID 1645876); further: nearly all actives have a fitted effect of over 70% in size; further: potency means the concentration at half of the fitted maximal effect
[14] = Primary qHTS for inhibitors of nuclear receptor binding SET domain protein 2 (NSD2) in an RCH-ACV wild type WT cells (2C) (AID 1645877); further: potency means the concentration at half of the fitted maximal effect; nearly all actives have a fitted effect of over 70% in size
[15] = biological target: Calcium and integrin-binding protein 1 (Homo sapiens) (UniProt Q99828); assay: Primary qHTS for Identification of Calcium Integrin Binding Protein 1 (CIB1) Competitor (AID 1508620);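 further: GST tagged CIB1 binding a fluorescein labelled alphaIIb integrin peptide tracer; top concentration of the series differs between compounds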
How it was run: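 CIB1-GST (1 uM final) and compound incubated 15 min at room temperature before adding FITC-alphaIIb peptide tracer (100 nM final). Competition for binding read by fluorescence polarization (ex 480, em 540) after another 15 min at room temperature.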

O=c1[nH]ccc2c(O)cccc12
Potency [1]: inactive | Potency [2]: inactive | Potency (Papain (Carica papaya)): inactive | activity [3]: 1.23% | activity change, negative = inhibition [4]: 2.16% | activity [5]: -0.246% | activity [6]: 1.15%

O=[N+]([O-])c1cccc2cn[nH]c12
Potency [1]: inactive | Potency [2]: inactive | Potency (Papain (Carica papaya)): inactive

Nc1nc2c(nc(Br)n2C2OC3COP(=O)(O)O[C@@H]3C2O)c(=O)[nH]1 (stereo not given in full)
Potency [1]: inactive | Potency (Papain (Carica papaya)): inactive

CCN(c1nc(N)c(C(=O)N=C(N)N)nc1Cl)C(C)C
Potency [1]: inactive | Potency (Papain (Carica papaya)): inactive

c1ccc(C(NCc2cccnc2)(c2ccccc2)c2ccccc2)cc1
Potency [1]: inactive | Potency [2]: inactive | Potency (Papain (Carica papaya)): inactive | Potency [7]: inactive | Potency [8]: inactive | Potency [9]: 1.11 µM (active)

Oc1cc(O)c2c(c1)O[C@H](c1ccc(O)c(O)c1)[C@@H](O)C2
Potency [1]: inactive | Potency [2]: inactive | Potency (Papain (Carica papaya)): inactive | activity [3]: 171% | activity change, negative = inhibition [4]: 4.5% | activity [5]: -7.72% | activity [6]: 7.68%

CC(O)C(O)[C@H]1CNc2nc(N)[nH]c(=O)c2N1 (stereo not given in full)
Potency [1]: inactive | Potency [2]: inactive | Potency (Papain (Carica papaya)): 25.1 µM (active) | activity [3]: -9.57% | activity change, negative = inhibition [4]: 4.12% | activity [5]: -14.2% | activity [6]: -4.71%

COC(=O)C1=C(C)NC(C)=C([N+](=O)[O-])C1c1ccccc1C(F)(F)F (stereo not given)
Potency [1]: inactive | Potency [2]: inactive | Potency (Papain (Carica papaya)): inactive | Potency [8]: inactive | Potency [10]: inactive | Potency [9]: inactive | outcome [11]: inactive | outcome [12]: inactive

N=C(N)SCCc1cnc[nH]1
Potency [1]: inactive | Potency [2]: inactive | Potency (Papain (Carica papaya)): inactive | activity [3]: -3.06% | activity change, negative = inhibition [4]: -1.52% | activity [5]: -8.2% | activity [6]: -8.19%

Nc1ccc2c3c(cccc13)C(=O)NC2=O
Potency [1]: 2.51 µM (active) | Potency [2]: inactive | activity [3]: 1.42% | activity change, negative = inhibition [4]: 4.2% | activity [5]: -4.84% | activity [6]: 2.54%

N=C(N)c1ccc(N)cc1
Potency [1]: inactive | Potency (Papain (Carica papaya)): inactive

C=CCN1CCc2c(cc(O)c(O)c2Br)[C@@H](c2ccccc2)C1
Potency [1]: inactive | Potency [2]: inactive | Potency (Papain (Carica papaya)): inactive | activity [3]: 62% | activity change, negative = inhibition [4]: 5.44% | activity [5]: -9.94% | activity [6]: -1.34%

CC(=O)NCCc1c[nH]c2ccc(O)cc12
Potency [1]: inactive | Potency [2]: inactive | Potency (Papain (Carica papaya)): inactive | Potency [13]: inactive

CNCCc1cnc(CCC(c2ccccc2)c2ccccc2)[nH]1
Potency [1]: inactive | Potency [2]: inactive | Potency (Papain (Carica papaya)): inactive | activity [3]: -11% | activity change, negative = inhibition [4]: 3.35% | activity [5]: -32.7% | activity [6]: -3.25%

CN(C)S(=O)(=O)c1ccc2c(c1)/C(=C/c1cc3c([nH]1)CCCC3)C(=O)N2
Potency [1]: inactive | Potency [2]: inactive | Potency (Papain (Carica papaya)): inactive | Potency [14]: 2.59 µM (active)

Cc1nc(N=Nc2ccc(C(=O)O)cc2)c(COP(=O)(O)O)c(C=O)c1O
Potency [1]: inactive | Potency [2]: inactive | Potency (Papain (Carica papaya)): inactive

Clc1nccc2c1ccc1ccccc12
Potency [1]: inactive | Potency [2]: inactive | Potency (Papain (Carica papaya)): inactive | activity [3]: 4.56% | activity change, negative = inhibition [4]: 3.35% | activity [5]: -11.8% | activity [6]: -6.62%

O=C(O)C1CN(CCCP(=O)(O)O)CCN1 (stereo not given)
Potency [1]: inactive | Potency [2]: inactive | Potency (Papain (Carica papaya)): inactive

C=CCN1CCc2cc(O)c(O)cc2C(c2ccccc2)C1 (stereo not given)
Potency [1]: inactive | Potency [2]: inactive | Potency (Papain (Carica papaya)): inactive | activity [3]: 101% | activity change, negative = inhibition [4]: 8.51% | activity [5]: -4.37% | activity [6]: -2.84%

NC/C=C\C(=O)O
Potency [1]: inactive | Potency [2]: inactive | Potency (Papain (Carica papaya)): inactive | activity [3]: -3.77% | activity change, negative = inhibition [4]: 4.36% | activity [5]: -7.89% | activity [6]: 2.22%

C[C@](Cc1ccc(O)c(O)c1)(NN)C(=O)O
Potency [1]: inactive | Potency (Papain (Carica papaya)): inactive | activity [3]: 156% | activity change, negative = inhibition [4]: 0.684% | activity [5]: -8.36% | activity [6]: 2.39%

O=C(O)CCC/C=C\C[C@@H]1[C@@H](/C=C/[C@H](O)C2Cc3ccccc3C2)[C@@H](F)C[C@@H]1O
Potency [1]: inactive | Potency (Papain (Carica papaya)): inactive

CCCCS(=N)(=O)CC[C@H](N)C(=O)O (stereo not given in full)
Potency [1]: inactive | Potency (Papain (Carica papaya)): inactive

C=C1C[C@@]23CC[C@H]4[C@@](C)(CCC[C@@]4(C)C(=O)OC4OC(CO)C(O)C(O)C4O)[C@@H]2CC[C@]1(OC1OC(CO)C(O)C(O)C1OC1OC(CO)C(O)C(O)C1O)C3 (stereo not given in full)
Potency [1]: inactive | Potency (Papain (Carica papaya)): inactive

Brc1c(Br)c(Br)c2[nH]cnc2c1Br
Potency [1]: inactive | Potency (Papain (Carica papaya)): inactive | activity [3]: -26.1% | Potency [4]: 27.3 µM (active) | activity [5]: -40.5% | activity [6]: -39.7%

NCCCCN
Potency [1]: inactive | Potency (Papain (Carica papaya)): inactive

C=C1C[C@@]23CC[C@H]4[C@@](C)(CCC[C@@]4(C)C(=O)O)[C@@H]2CC[C@]1(O)C3
Potency [1]: inactive | Potency (Papain (Carica papaya)): inactive

CCOC(=O)C12CC1/C(=N/O)c1ccccc1O2 (stereo not given)
Potency [1]: inactive | Potency (Papain (Carica papaya)): inactive

NC(Cc1cccc(-c2ccccc2CP(=O)(O)O)c1)C(=O)O (stereo not given)
Potency [1]: inactive | Potency (Papain (Carica papaya)): inactive

Nc1ccc(N2C(=O)c3ccccc3C2=O)c(Cl)c1
Potency [1]: inactive | Potency (Papain (Carica papaya)): inactive

Nc1ncnc2c1c(-c1ccc(Oc3ccccc3)cc1)cn2C1CCCC1
outcome [15]: inactive | Potency [2]: inactive | Potency (Papain (Carica papaya)): inactive | Potency [13]: 1.64 µM (active) | Potency [14]: 2.59 µM (active)

CC(=O)SC1CC2=CC(=O)CC[C@]2(C)C2CC[C@@]3(C)C(CC[C@@]34CCC(=O)O4)C12 (stereo not given in full)
Potency [1]: inactive | Potency (Papain (Carica papaya)): inactive

O=C(O)/C=C/c1cnc[nH]1
Potency [1]: inactive | Potency (Papain (Carica papaya)): inactive

C=CCNc1ncnc2ccc(Br)cc12
Potency [1]: inactive | Potency (Papain (Carica papaya)): inactive
